Hits are enriched below; roughly 1.8% of the tested compounds scored in any of these assays.
GLP-1R inv ag = GLP-1 receptor (human) inverse agonism; Potency, µM (highest dose often 38.3 µM), for inactives: at the highest dose activity change, negative = inhibition, usual class: inhibitors; 1.6% of 410,000 active; P43220; AID 624417; HEK293 GLP-1R CRE-luciferase, luminescence, 24 h; GLP-1R form is constitutively active; also: % is scaled to controls: 0 for no effect and ±100 for the full control effect; nearly all actives have a fitted effect of over 55% in size
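Seeding at 200 cells/uL, 12 h culture, 24 hr compound treatment, then luciferase reagent and a luminescence read; cells are HEK293 stably expressing a constitutively active GLP-1R plus cAMP-responsive luciferase.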
GLP1R ag = activates the human GLP-1 receptor; AID 624172; HEK293 GLP-1R CRE-luciferase, luminescence, 4-6 h; cells express a hypersensitive GLP-1R form; Potency, µM (titrated, usually from 45.6 µM), for the others: at the top dose activation, actives largely listed as activators; 0.007% of 380,000 active; also: % of control where 0% means no effect
Tb PFK block = inhibitors of T. brucei phosphofructokinase; O15648; Potency, µM (titrated, usually from 57.5 µM), for the others: at the highest dose activity, negative = inhibition, actives largely listed as inhibitors; AID 485367; T. brucei PFK, ADP-Glo luminescence; 0.17% of 330,000 active;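 also: 0% = uninhibited 1x PFK enzyme wells and -100% = no-enzyme wells; nearly all actives have a fitted effect of over 60% in size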
Target sequence (O15648 whole entry, looked up): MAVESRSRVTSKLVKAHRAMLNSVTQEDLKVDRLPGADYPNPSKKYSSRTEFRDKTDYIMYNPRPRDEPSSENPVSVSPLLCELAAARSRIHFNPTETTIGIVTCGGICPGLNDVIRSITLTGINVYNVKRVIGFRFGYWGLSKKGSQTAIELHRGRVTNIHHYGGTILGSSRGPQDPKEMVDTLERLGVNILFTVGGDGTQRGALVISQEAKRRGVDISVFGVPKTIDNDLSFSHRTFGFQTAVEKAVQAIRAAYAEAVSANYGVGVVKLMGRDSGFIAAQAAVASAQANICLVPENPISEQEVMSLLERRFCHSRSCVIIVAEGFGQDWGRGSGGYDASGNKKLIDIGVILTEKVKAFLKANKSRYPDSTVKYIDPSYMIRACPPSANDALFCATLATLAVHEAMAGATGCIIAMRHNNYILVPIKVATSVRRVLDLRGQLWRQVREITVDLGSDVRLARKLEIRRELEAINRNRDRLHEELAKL
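Activity is normalized to no-enzyme wells (full inhibition) and 1.25 nM enzyme wells (no inhibition). Reaction: 0.5 mM F6P, 0.1 mM ATP, 45 min RT, ADP-Glo luminescence; concentration-response curves fitted and classed by quality.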
Pin1 inhibitor = inhibitors of human Pin1; Pin1 FP peptide displacement, HiFluor488, 10 min; 0.009% of 390,000 active; Q13526; Potency, µM (doses to about 115 µM), for inactives: at the top dose activity, negative = inhibition, actives largely listed as inhibitors; AID 504891; active = well fitted inhibition curve with a large enough effect in the polarisation, with a control signal flat, not every such curve was filed as active; inconclusive = small, poorly fitted or top-dose-only effect, or effect the other way, or a change in a side signal; inactive = no such curve, though single readings can be large or run the other way; the % refers to the polarisation; also: % is scaled to controls: 0 for no effect and ±100 for the full control effect
Target sequence (Q13526 whole entry, looked up): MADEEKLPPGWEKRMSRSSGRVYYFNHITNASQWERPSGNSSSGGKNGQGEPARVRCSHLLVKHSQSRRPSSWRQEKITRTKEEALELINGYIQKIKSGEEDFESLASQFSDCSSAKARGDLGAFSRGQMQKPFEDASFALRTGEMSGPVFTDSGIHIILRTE
PGK inhibitor = inhibitors of T. brucei phosphoglycerate kinase | PGK/GAPDH coupled, Kinase-Glo luminescence, 60 min | Potency, µM (titrated, usually from 57.5 µM), for inactives: top-dose activity change, negative = inhibition, usual class: inhibitors | 0.043% of 380,000 active; also: % is scaled to controls: 0 for no effect and ±100 for the full control effect; nearly all actives have a fitted effect of over 60% in size
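Luminescent ATP detection (Kinase-Glo Plus) follows a 60-minute room-temperature incubation, with wells lacking PGK as controls. Buffer: 100 mM TEA (pH 7.6), 5 mM MgCl2, 0.01% Tween-20. Coupling enzyme GAPDH (100 nM final) supplies unstable 1,3-BPG in-well.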
HEK293 tox = cytotoxic in the GLP-1 receptor inverse agonist counter-screen | HEK293 cAMP-luciferase reporter cells, luminescence, 24 h | Potency, µM (series often up to 38.3 µM), for the others: at the highest dose activity change, negative = inhibition, most hits filed as inhibitors | 0.13% of 410,000 active | AID 624418;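 also: loss of luciferase light is scored as toxicity; % is scaled to controls: 0 for no effect and ±100 for the full control effect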
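Luminescence readout: signal drop marks cytotoxicity. Plated cells grew 12 h at 37 °C, 5% CO2, received 23 nL compound for 24 h, then got luciferase reagent, read after 12 min at RT.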
The depositor's hits bear a star; i = inactive; ? = inconclusive; nt = no result given; [ ] = dose if it differs, or a comment. Unless noted, calls follow the shape of the dose curve; as a rule, active = well fitted curve in the direction sought with a large enough effect; inconclusive = small, poorly fitted or top-dose-only effect, or another doubt; inactive = no such curve, though single readings can be large; an effect the other way counts as inactive or inconclusive. Potency is read from the fitted curve at half-maximal effect.

SMILES	GLP-1R inv ag	GLP1R ag	Tb PFK block	Pin1 inhibitor	PGK inhibitor	HEK293 tox
NC(=O)C1CCN(c2nc(-c3ccc(OC(F)(F)F)cc3)cs2)CC1	nt	nt	nt	-19%	nt	nt
O=C(CCS(=O)(=O)c1ccc(Br)cc1)NCCc1ccccc1	?	1%	-19%	-27%	?	-4%
CCOc1cc(-c2nc(-c3ccc(-c4ccc(C)cc4)nc3OC)no2)cc(OCC)c1OCC	2%	nt	nt	-2%	-5%	0%
CCn1nc(C)c2c(-c3ccccc3)cc(=O)n(C(C)C(=O)Nc3cc(C)ccc3C)c21 (stereo not given)	12%	nt	nt	17%	-2%	26%
CCC1CC=CC2C1C(=O)N(Cc1ccccc1)C2c1ccoc1 (stereo not given)	nt	nt	nt	40%	nt	nt
CSc1ccc(C2c3[nH]c4ccccc4c3CCN2C(=O)CCC2CCCC2)cc1 (stereo not given)	2.2µM*	nt	nt	?	11%	18%
CCOC(=O)C(=NC(C)CC)NNc1ccc(Br)cc1 (stereo not given)	2.5µM*	16%	-8%	0%	i	-11%
CCNc1nc(-c2sc(NC(=O)C(C)(C)C)nc2C)c(-n2cc(-c3ccccc3)nn2)s1	10µM*	-33%	nt	nt	nt	?
Cc1cc(N2CCC(C)CC2)nc(SCC(=O)c2ccccc2)n1	3.2µM*	1%	3%	-2%	-4%	1%
O=C(Nc1cc(Cl)cc(Cl)c1)C(c1ccccc1)N1CCCCC1 (stereo not given)	2.2µM*	0%	-1%	-2%	-2%	7%
COc1ccc(N2CCN(S(=O)(=O)CCNC(=O)COc3ccccc3F)CC2)cc1	4%	nt	nt	-13%	-8%	-9%
CCN1CCc2c(sc(-n3cccc3)c2C(C)NC(=O)Nc2ccccc2C)C1 (stereo not given)	-7%	nt	nt	?	i	-3%
CC(C)CC(NS(=O)(=O)c1ccc2c(c1)oc(=O)n2C)C(=O)NCCc1ccc(Cl)cc1 (stereo not given)	-3%	-2%	nt	7%	-2%	5%
CC(C)(C)c1ccccc1Nc1nc(C#N)nc(NC2CCCC2)n1	nt	nt	nt	7%	nt	nt
CCc1ccc(N2C(=O)C(Cl)=C(N3CCCCCC3)C2=O)cc1	10µM*	11%	1%	1%	4%	5%
c1ccc(COc2ccc(OCCCCN3CCCC3)cc2)cc1	11µM*	-7%	1%	2%	-4%	-18%
CC(=O)N/N=C(\C)c1cccc(C(F)(F)F)c1	5%	4%	-13%	-1%	-15%	-5%
O=S(=O)(Nc1ccc(Cc2ccncc2)cc1)c1ccc(Cl)c(Cl)c1	-1%	1%	0%	5%	-4%	10µM*
CCCCn1c(C(C)NC(=O)c2ccccc2)nc2ccccc21 (stereo not given)	?	-1%	nt	10%	0%	17%
O=c1cc(-c2ccccc2Cl)oc2c(NS(=O)(=O)c3cc(Cl)cc(Cl)c3O)ccc(O)c12	4µM*	3%	0%	22µM*	?	?
CCN(Cc1ccccc1)C(=O)c1cccc(S(=O)(=O)N2CCN(Cc3ccccc3)CC2)c1	?	1%	0%	3%	0%	9%
Cc1cc(NC(=O)CCN2CCCCC2)ccc1Br	?	-5%	-1%	44%	-7%	-6%
CN(C)Cc1cc(C(C)(C)c2ccccc2)ccc1O	10µM*	-2%	nt	-8%	i	-8%
O=C(NCCn1cc(SCc2ccc(F)cc2)c2ccccc21)c1ccccc1F	7.9µM*	0%	-1%	0%	-8%	-11%
Cc1ccc(NC(=O)c2c(-c3c(F)cccc3Cl)noc2C)cc1F	4µM*	4%	4%	-7%	1%	-6%
SMILES	GLP-1R inv ag	GLP1R ag	Tb PFK block	Pin1 inhibitor	PGK inhibitor	HEK293 tox
Cc1ccc(C)c(S(=O)(=O)NCC(c2ccco2)N2CCc3ccccc3C2)c1 (stereo not given)	11µM*	10%	-20%	1%	-8%	-14%
CC(=O)Nc1cc(C(C)C)c(O)c(C(C)C)c1	9%	8%	0%	27%	1%	12%
CCN(CCNCC(O)COCc1ccc(Cl)cc1)c1cccc(C)c1 (stereo not given)	10µM*	0%	-11%	-1%	17%	?
NC(=O)C1CCN(c2nccc(-c3ccc(Br)cc3)n2)CC1	nt	nt	nt	2%	nt	nt
CN1CCC(N(C)S(=O)(=O)c2ccc(NC(=O)COc3ccc(F)cc3)cc2)CC1	?	-1%	-17%	2%	i	14%
COc1cc(CN2CCC(CO)(Cc3cccc(C(F)(F)F)c3)CC2)ccc1F	3.2µM*	-1%	-7%	7%	i	?
COC(=O)c1[nH]c2ccc(F)cc2c1NS(=O)(=O)c1ccc(F)c(C)c1	?	-4%	-1%	0%	-2%	3%
COc1cc(-c2nc(-c3cccc(Cl)c3)c(-c3ccccc3)[nH]2)cc(OC)c1OC	3.5µM*	nt	nt	-2%	i	?
Cc1ccc(C)c(OCc2cc(C(=O)N3CC[C@@H]4CCCC[C@H]4C3)no2)c1	11µM*	2%	0%	2%	-1%	7%
CCOC(=O)c1cnc2cc(C(F)(F)F)ccc2c1Nc1ccc(F)cc1F	5%	nt	nt	-2%	i	1%
Brc1ccc2c(c1)-c1ccccc1C1=NCCN12	?	-12%	nt	nt	-4%	?
O=C(NNc1ccc(Cl)cc1)C1CCC1	?	-7%	1%	-7%	3%	-12%
COc1ccc(-c2cn3nc(SCC(=O)Nc4ccc(C)c(Cl)c4)ccc3n2)cc1	1%	nt	nt	13%	-2%	4%
COc1ccc(/C=C/C(=O)c2ccc(C)c([N+](=O)[O-])c2)cc1O	-94%	-45%	5%	3%	-1%	?
C/C(=N\NC(=O)C(c1ccccc1)c1ccccc1)c1ccccn1	2.8µM*	-10%	-4%	-1%	-5%	?
O=C(Cc1nnc(-c2cc3ccccc3[nH]2)s1)Nc1cc(C(F)(F)F)ccc1Cl	nt	nt	nt	27%	nt	nt
COc1ccc(C(=O)N/N=C/c2ccc(OC)c(CN3CCN(c4ccc(F)cc4)CC3)c2)cc1	10%	-3%	-3%	-1%	-8%	13%[1.53 µM]
CCn1nnc(NC(=S)NC(=O)c2ccc(-c3cccc(Cl)c3)o2)n1	-22%	-1%	?	0%	i	5µM*
CNc1nc(SCc2ccccc2Cl)nc2c1CCCC2	10µM*	2%	-3%	?	-9%	-17%
CC1c2cc3c(cc2CCN1C(=O)c1ccc(Br)cc1)OCCCO3 (stereo not given)	3.2µM*	-9%	-3%	11%	-3%	-25%
